# Reference: PubChem BioAssay
# Activity calls are given as the source filed them. Unless noted, how the calls were made is not given here.
# Columns and labels:
# [1] = test system: XIP peptide (Xip251-270) binding; assay: small-molecule binders of XIP peptide, primary screen, biochemical, small-molecule microarray, fluorescence 635/667 nm, 0.1 µg/mL protein (AID 1182); conditions: fluorescent protein binding, 635 nm, higher = more signal, called active from +8 up or from −8 down
# XIP peptide (Xip251-270) = assay: small-molecule binders of XIP peptide, primary screen, biochemical, small-molecule microarray, fluorescence 635/667 nm, 0.5 µg/mL protein (AID 1183); conditions: small-molecule microarray binding, fluorescence 635 nm; higher = more signal
# [2] = Plasmodium falciparum growth inhibition, primary screen, strain 3D7, DAPI fluorescence, 100 nL (AID 1184);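 further: parasites grown inside human red blood cells in medium with human serum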; conditions: P. falciparum 3D7 growth, 3 d, higher = more signal
# [3] = biological target: Homeobox protein Hox-A13 (Mus musculus) (UniProt Q62424); assay: inhibitors of HoxA13-DNA binding, primary screen, biochemical, fluorescence polarization, labeled oligonucleotide (AID 1185); conditions: 15 min, higher = more signal, called active from +8 up or from −8 down
# [4] = inhibitors of hydroxyurea-induced Chk1 phosphorylation, primary screen, imaging, HeLa, phospho-Chk1 antibody, percent positive cells (AID 1186); conditions: hydroxyurea-induced phospho-Chk1 immunofluorescence imaging, higher = more signal
# [5] = inhibitors of hydroxyurea-induced Chk1 phosphorylation, primary screen, imaging, HeLa, phospho-Chk1 nuclear intensity (AID 1187); conditions: hydroxyurea-induced phospho-Chk1 immunofluorescence imaging, higher = more signal
# Sequence of Homeobox protein Hox-A13 (Mus musculus) (Q62424 whole entry, looked up): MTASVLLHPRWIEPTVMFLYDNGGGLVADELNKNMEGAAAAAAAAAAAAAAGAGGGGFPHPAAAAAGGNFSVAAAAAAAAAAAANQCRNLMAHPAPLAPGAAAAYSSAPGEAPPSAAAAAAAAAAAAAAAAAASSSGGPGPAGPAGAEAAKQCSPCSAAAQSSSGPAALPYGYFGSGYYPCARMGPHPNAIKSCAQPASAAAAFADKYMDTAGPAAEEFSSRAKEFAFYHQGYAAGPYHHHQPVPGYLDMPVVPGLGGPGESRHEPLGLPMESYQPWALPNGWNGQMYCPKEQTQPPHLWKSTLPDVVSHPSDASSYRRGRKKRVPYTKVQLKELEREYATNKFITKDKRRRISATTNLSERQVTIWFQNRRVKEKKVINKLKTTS
Structure (SMILES),composite z-score [1],composite z-score (XIP peptide (Xip251-270)),z-score [2],z-score [3],z-score [4],z-score [5]
C=CCC(OC(C)=O)[C@@H]1[C@@H](N(Cc2cc3ccccc3o2)C(=O)c2ccc(C)cc2)c2cc(OCCCO)ccc2N1C(=O)c1ccc2ccccc2n1 (stereo partly drawn),0.167 (inactive),-0.442,-0.863,-1.79 (inactive),0.347 (inactive),0.295 (inactive)
C=CCN1C(=O)[C@]2(O[C@H](CCn3cc(CCO)nn3)[C@@H]([Si](C)(C)c3ccc(OC)cc3)[C@@H]2C)c2cc(NC(=O)c3ccc(OC)cc3)ccc21,1.02 (inactive),0.18,-2.84,-4.21 (inactive),-0.798 (inactive),-0.823 (inactive)
CC(C)[Si]1(C(C)C)O[C@@H](c2ccccc2)c2cc(C3CC3)nc(-c3ccc(Oc4ccccc4)cc3)c21,-0.732 (inactive),-0.736,-1.45,0.0985 (inactive),-0.446 (inactive),0.661 (inactive)
C=CC[C@@]12N=C(c3ccc(OCCCO)cc3)O[C@@H]1c1ccccc1CN(Cc1ccccc1)C2=O,1.54 (inactive),0.78,-2.61,-1.94 (inactive),-0.367 (inactive),0.0207 (inactive)
C=CCN(C(=O)C1N(c2ccc(CCO)cc2)C(=O)C2C(C(=O)O)C3C=CC21O3)C(C)(C)C (stereo not drawn),0.865 (inactive),-1.52,-1.71,0.729 (inactive),0.0293 (inactive),-0.112 (inactive)
COC(=O)C1=CC(c2ccc(CO)cc2)=CC(C2CC2)N(Cc2sc3ccccc3c2Cl)C=C1C(=O)OC (stereo not drawn),2.17 (inactive),0.889,-2.13,-2.26 (inactive),-0.288 (inactive),-0.225 (inactive)
O=C1O[C@H](c2ccccc2)[C@H](c2ccccc2)N2[C@H]1[C@@H](C(=O)Nc1nc3ccccc3s1)[C@]1(C(=O)Nc3ccc(C#CC4=CCCCC4)cc31)[C@H]2c1ccccc1OCCO,0.0485 (inactive),0.0555,-2.09,-9.05 (active),0.205 (inactive),0.375 (inactive)
CN1CCC(CCCO)=CC1C1CC1 (stereo not drawn),-0.289 (inactive),-0.5,-0.548,-1.63 (inactive),-0.734 (inactive),-0.684 (inactive)
CC(C)[Si]1(C(C)C)OCc2cc(C3CC3)nc(-c3ccccc3)c21,0.119 (inactive),0.939,-1.16,-0.631 (inactive),-0.37 (inactive),-0.0248 (inactive)
CC(C)CNC(=O)[C@@]1(C)c2ccccc2C(=O)N(Cc2ccc(OC(F)(F)F)cc2)[C@H]1c1ccc(CO)cc1,-0.332 (inactive),-1.4,-1.12,-2.24 (inactive),-0.273 (inactive),-0.177 (inactive)
C=CCOC(=O)[C@@H]1[C@H]2C(=O)O[C@H](c3ccccc3)[C@H](c3ccccc3)N2[C@H](c2ccc(OCCOC(=O)[C@H]3C[C@H]4C(=O)N[C@@H](CCCCNC(C)=O)C(=O)N4[C@H]3c3ccc(O)cc3)cc2)[C@@]12C(=O)Nc1ccc(I)cc12,0.393 (inactive),0.566,-1.78,0.32 (inactive),0.293 (inactive),-0.568 (inactive)
COCCOC(=O)N1C(=O)[C@@]2(c3cc(C#CCCO)ccc31)[C@H](c1ccc(OCCO)cc1)N1[C@H](c3ccccc3)[C@H](c3ccccc3)OC(=O)[C@H]1[C@@H]2C(=O)NC[C@H](O)c1ccccc1,0.405 (inactive),0.765,-2.1,-1.24 (inactive),-0.234 (inactive),-0.341 (inactive)
CC(C)C[C@@H]1NC(=O)[C@H](CC(C)C)NC(=O)[C@@]23C(=O)N[C@@H](Cc4ccccc4)C2[C@H](C)[C@@]2(C)O[C@H]2C3/C=C/CC/C=C/CNC1=O (stereo partly drawn),-0.404 (inactive),0.674,-1.52,-6.55 (inactive),-0.218 (inactive),-0.0919 (inactive)
C#CCNC(/C=C/c1ccccc1)CO (stereo not drawn),-0.447 (inactive),0.0391,-0.414,-1.21 (inactive),0.0357 (inactive),0.237 (inactive)
C=CCOC(=O)[C@@H]1[C@H]2C(=O)O[C@H](c3ccccc3)[C@H](c3ccccc3)N2[C@H](c2ccc(OCCOC(=O)[C@H]3C[C@H]4C(=O)N5CCC[C@H]5C(=O)N4[C@H]3c3ccc(O)cc3)cc2)[C@@]12C(=O)Nc1ccccc12,1.22 (inactive),0.804,-2.01,1.59 (inactive),0.458 (inactive),0.895 (inactive)
CCOC(=O)C[C@H]1[C@H](OC(=O)Cc2ccc3c(c2)OCO3)[C@@H](NC(=O)CC(C)C)c2cc(OCCCO)ccc2N1C(=O)c1ccccc1,0.443 (inactive),-0.487,-0.584,-1.41 (inactive),-0.398 (inactive),-0.321 (inactive)
C[C@H]1C2[C@H](Cc3ccccc3)NC(=O)[C@]23C(=O)N[C@H](Cc2ccccc2)C(=O)N[C@@H](Cc2ccccc2)C(=O)NC/C=C\C/C=C/C3[C@@H]2O[C@]12C (stereo partly drawn),-0.157 (inactive),-0.564,-0.873,-7.06 (inactive),0.531 (inactive),0.375 (inactive)

Structure (SMILES),composite z-score [1],composite z-score (XIP peptide (Xip251-270)),z-score [2],z-score [3],z-score [4],z-score [5]
[N-]=[N+]=Nc1ccccc1C[C@@]1(C(=O)N2CCOCC2)N=C(c2ccc(OCCCO)cc2)O[C@@H]1c1ccccc1N=[N+]=[N-],0.49 (inactive),0.348,-2.28,-5.16 (inactive),-1.03 (inactive),-1.06 (inactive)
[N-]=[N+]=NCc1ccccc1C[C@@]1(C(=O)N2CCOCC2)N=C(c2ccc(OCCCO)cc2)O[C@@H]1c1ccccc1N=[N+]=[N-],1.4 (inactive),0.711,-1.98,-0.217 (inactive),-0.269 (inactive),0.0427 (inactive)
CCOC(=O)C[C@H]1[C@H](OC(=O)Cc2ccc3c(c2)OCO3)[C@@H](NC(=O)c2ccc3ccccc3c2)c2cc(OCCCO)ccc2N1C(=O)Cc1ccc(OC)cc1,1.46 (inactive),0.737,-0.415,-2.03 (inactive),0.407 (inactive),0.668 (inactive)
C=C(C(=O)CC[C@H](OC(=O)c1ccccc1-c1ccccc1C(=O)O)c1ccc(CO)o1)C(C)C,0.161 (inactive),0.697,-0.241,-6.22 (inactive),0.38 (inactive),0.239 (inactive)
CCOC(=O)C[C@H]1[C@H](OC(=O)c2ccccc2-c2ccccc2)[C@@H](NC(=O)c2ccc(-c3ccccc3)cc2)c2cc(OCCCO)ccc2N1C(=O)Cc1ccc(OC)cc1,0.617 (inactive),0.222,0.561,-2.32 (inactive),0.663 (inactive),0.241 (inactive)
COc1ccc(C(=O)Nc2ccc(CN3C(=O)[C@]4(O[C@H](CCn5cc(CCO)nn5)[C@@H]([Si](C)(C)c5ccc(OC)cc5)[C@@H]4C)c4ccccc43)cc2)cc1,-0.154 (inactive),0.621,-2.78,-3.55 (inactive),0.188 (inactive),0.686 (inactive)
CCCCCCc1nc(-c2cc(C)c(OC)c(C)c2)cc2c1[Si](C(C)C)(C(C)C)O[C@H]2c1ccccc1,-0.408 (inactive),-0.461,-0.753,-1.91 (inactive),0.0883 (inactive),-0.242 (inactive)
CN1C(=O)C2C=CC(C(O)c3ccc(N(C)C)cc3)N(Nc3ccc([N+](=O)[O-])cc3[N+](=O)[O-])C2C1=O (stereo not drawn),0.695 (inactive),0.301,0.985,-3.89 (inactive),0.347 (inactive),-0.169 (inactive)
O=C(CS)NCCCCCNC(=O)[C@H]1C[C@H]2C(=O)N[C@@H](Cc3ccccc3)C(=O)N2[C@H]1c1ccc(O)cc1,0.818 (inactive),-0.072,-0.0713,-2.65 (inactive),-0.319 (inactive),0.637 (inactive)
O=C/C=C/c1ccccc1Cl,0.0944 (inactive),-0.264,0.316,-0.26 (inactive),0.152 (inactive),0.0674 (inactive)
CN(C)CCCC[C@@H]1NC(=O)[C@@H]2C[C@H](C(=O)O)[C@H](c3ccc(O)cc3)N2C1=O,0.646 (inactive),0.386,-1.35,2.19 (inactive),0.317 (inactive),0.448 (inactive)
CCCCCCc1nc(C2CC2)c(C)c2c1[Si](C(C)C)(C(C)C)OC2,-0.0485 (inactive),-0.462,-2.41,2.65 (inactive),-0.53 (inactive),-0.23 (inactive)
COC(=O)[C@@]1(Cc2ccccc2)[C@H]2c3cc(C(=O)N4CCCC4)n(CCN4CNCC4=O)c3C[C@H]2CN1C(=O)c1ccccc1,1.12 (inactive),-0.127,-1.12,-5.22 (inactive),0.421 (inactive),0.912 (inactive)
CO[C@H]1O[C@H](CO)[C@@H](OC(=O)Nc2ccccc2)[C@H](OC(=O)Nc2ccc3c(c2)OCO3)[C@@H]1OC(=O)Nc1ccc2c(c1)OCO2,2.23 (inactive),0.863,-1.9,-9.6 (active),0.149 (inactive),0.121 (inactive)
CC(C)=C1C(=O)C(c2ccccc2)=C2CN3C(=O)N(CCc4ccccc4)C(=O)[C@]3(Cc3ccccc3)[C@H]21,-0.315 (inactive),-0.78,-0.774,-0.972 (inactive),0.844 (inactive),0.84 (inactive)
Cc1ccccc1C(O)C1C=CC2C(=O)N(c3ccccc3)C(=O)C2N1Nc1ccc(C#N)cc1 (stereo not drawn),3.08 (inactive),0.761,-0.494,-0.699 (inactive),-0.873 (inactive),-0.982 (inactive)
